Screens as filed in PubChem.
Most compounds without a hit are left out; they make up all but 1.3% or so of the library.
AmpC no deterg – qHTS Inhibitors of AmpC Beta-Lactamase (assay without detergent) | P00811 | Potency, µM (highest dose often 57.1 µM), actives largely listed as inhibitors | AID 485341, 2010 | 330,000 tested, 0.52% active | AmpC nitrocefin hydrolysis, absorbance 480 nm, 0.0001% Triton; also: nearly all actives have a fitted effect of over 20% in size
Target sequence (P00811 whole entry, looked up): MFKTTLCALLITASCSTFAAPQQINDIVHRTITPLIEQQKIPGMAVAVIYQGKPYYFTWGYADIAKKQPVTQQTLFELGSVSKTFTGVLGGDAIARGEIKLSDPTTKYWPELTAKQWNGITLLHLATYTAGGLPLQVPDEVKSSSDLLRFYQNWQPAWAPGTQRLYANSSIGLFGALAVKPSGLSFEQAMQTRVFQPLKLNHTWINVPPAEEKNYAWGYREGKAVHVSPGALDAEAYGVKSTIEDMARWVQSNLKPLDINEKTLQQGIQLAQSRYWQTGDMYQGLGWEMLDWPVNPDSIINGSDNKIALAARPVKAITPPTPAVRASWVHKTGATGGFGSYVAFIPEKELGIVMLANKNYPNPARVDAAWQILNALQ
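AmpC (5.3 nM in the dispensed reagent) in 20 mM phosphate pH 7.0 with 0.01% (detergent screen) or 0.0001% Triton X-100 was preincubated with compounds for 15 min at room temperature. Nitrocefin was then added from an 800 uM solution, and hydrolysis was followed at 480 nm.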
VACV Venus inh – qHTS for Stage-Specific Inhibitors of Vaccinia Orthopoxvirus: Venus Reporter Primary qHTS. 330,000 tested, 0.46% active. Potency, µM (highest dose often 36.5 µM), actives largely listed as inhibitors. Vaccinia virus Venus reporter expression, fluorescence. AID 720580, 2013; calls by dose curve; tested in A549 cells; also: nearly all actives have a fitted effect of over 30% in size
SARS PLpro yeast-1 – qHTS of Yeast-based Assay for SARS-CoV PLP; S. cerevisiae expressing SARS-CoV PLpro, growth rescue; Potency, µM (top dose mostly 32.9 µM), hits mostly activators; 330,000 tested, 0.19% active; AID 485353, 2010; calls by dose curve; also: nearly all actives have a fitted effect of over 55% in size
VACV mCherry inh – qHTS for Stage-Specific Inhibitors of Vaccinia Orthopoxvirus: mCherry Reporter Primary qHTS; 310,000 tested, 0.63% active; Potency, µM (highest dose often 36.5 µM), usual class: inhibitors; Vaccinia virus mCherry reporter infection, fluorescence; AID 720579, 2013; calls by dose curve; tested in A549 cells; also: nearly all actives have a fitted effect of over 35% in size
AmpC inh detg – qHTS Inhibitors of AmpC Beta-Lactamase (assay with detergent); AmpC hydrolysis of nitrocefin, absorbance 480 nm, 0.01% Triton; Potency, µM (titrated, usually from 114 µM), usual class: inhibitors; AID 485294, 2010; 370,000 tested, 0.041% active; P00811; also: nearly all actives have a fitted effect of over 25% in size
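AmpC (5.3 nM in the dispensed reagent) in 20 mM phosphate pH 7.0 with 0.01% (detergent screen) or 0.0001% Triton X-100 was preincubated with compounds for 15 min at room temperature. Nitrocefin was then added from an 800 uM solution, and hydrolysis was followed at 480 nm.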
SARS PLpro yeast-2 – qHTS of Yeast-based Assay for SARS-CoV PLP: Hit Validation; shares compounds with SARS PLpro yeast-1; yeast expressing SARS-CoV PLpro, growth phenotype rescue; calls only; 1,000 tested, 19% active; call rule not given here
Numbers stand for hits; 0 = inactive; ? = inconclusive; - = no result shown; + = active, no number; ! = not confirmed by another sample; [ ] = dose if it differs, or a comment. Unless noted, calls follow the shape of the dose curve; as a rule, active = well fitted curve in the direction sought with a large enough effect; inconclusive = small, poorly fitted or top-dose-only effect, or another doubt; inactive = no such curve, though single readings can be large; an effect the other way counts as inactive or inconclusive.

SMILES	AmpC no deterg	VACV Venus inh	SARS PLpro yeast-1	VACV mCherry inh	AmpC inh detg	SARS PLpro yeast-2
COc1ccccc1/C=C1\SC(=S)N(CCC(=O)NC2=NCCS2)C1=O	0	0	4µM	0	0	0
Nc1c(Cl)cc(-c2[nH]c3cc(C(=O)NCCO)ccc3c(=O)c2O)cc1Cl	0	0	?	0	?	+
NC(=O)C1CCN(C(=O)c2cc(Cl)c3c(c2)OCCO3)CC1	0	0	2.5µM	0	-	0
CN(C(=O)c1ccc(NC(=O)C2CCCN(C(=O)OC(C)(C)C)C2)cc1)C1CCCC1 (configuration not stated)	0	0	?	0	-	0
COc1ccc(C(NC(=O)c2cccnc2)c2cc(Cl)c3cccnc3c2O)cc1OC (configuration not stated)	0	?	2.2µM	0[1.46 µM]	0	0
NC(=O)c1ccc(Oc2ccc(Cl)c3ccccc23)c([N+](=O)[O-])c1	0	0	4.5µM	0	0	?
CCCS(=O)(=O)NCc1c(C)ncc2c1CCN(C(=O)/C=C/c1ccccc1)C2	-	0	-	0	-	-
Cc1ccc(NC(=O)Cn2cc3c(n2)CCCC3)c(C)c1	-	0	-	0	0	-
C[C@]12c3[nH]c4cc(-c5ccco5)ccc4c3CCN1C(=O)[C@@H](CC(=O)NCCCn1ccnc1)C[C@@H]2C(=O)N1CCOCC1	0	0	?	0	-	0
Cc1ccc(C)c(N=Nc2ccc(O)c3ncccc23)c1	0	-	?	-	0	-
Cn1c2ccccc2c2cc(C(=O)N3CCOc4ccc(C(C)(O)CCn5cccn5)cc4C3)ccc21 (configuration not stated)	-	0	-	0	-	-
O=C(Cn1nnc(-c2ccccc2F)n1)Nc1ccc2c(c1)OCO2	0	0	?	0	0	0
O=C(NN1C(=O)/C(=C/c2ccc(O)c(O)c2)SC1=S)c1ccccc1	0	0	?	0	0	0
CN1CCN(Cc2cc(Cl)c3cccnc3c2OC(=O)c2cccs2)CC1	0	?	11µM	11µM	0	0
CC(=O)NC(c1ccc(C)cc1)c1cc(Cl)c2cccnc2c1O (configuration not stated)	0	?	?	?	0	+
Cc1cc(C(=O)N/N=C/c2cc(Cl)cc([N+](=O)[O-])c2O)c2ccccc2n1	0	0	2.2µM	0	?	0
CCOC(=O)C(CC)/C(C)=N\NC(=O)c1ccccc1O (configuration not stated)	0	?	6.3µM	?	0	0
Cc1ccc2nc(NC(=O)c3cc(=O)c4cc(Cl)ccc4o3)sc2c1	-	0	-	0	0	-
COc1ccc(CNC(=O)C[C@H]2C[C@H](C(=O)N3CCOCC3)[C@@]3(CCC4CCCC4)c4[nH]c5cc(CCC(=O)N(C)C)ccc5c4CCN3C2=O)cc1OC	0	0	?	0	-	0
Cc1cc(C(=O)CCl)c(C)n1CCc1ccccc1	0[11.4 µM]	0	0	0	0	-
C/C(=N\NC(=O)CN1CCN(S(=O)(=O)c2ccc(C)cc2)CC1)c1cccnc1	0	?	3.2µM	?	0	0
CCc1nnc(NC(=O)c2cnccn2)s1	0	0	?	0	0	0
O=C(C(=O)N1CCN(C(=O)OCc2ccccc2)CC1)c1cccs1	-	0	-	0	-	-
CC(C)CNC(=O)c1cc([N+](=O)[O-])ccc1N1CCOCC1	0	0	?	0	0	0
O=C(CC(Nc1ccc(F)cc1)c1ccccc1)c1ccccc1 (configuration not stated)	0	0	3.2µM	0	0	0
SMILES	AmpC no deterg	VACV Venus inh	SARS PLpro yeast-1	VACV mCherry inh	AmpC inh detg	SARS PLpro yeast-2
Cc1cccc(N=C2NC(=O)/C(=C/c3cccs3)S2)c1	0	0	0	0	0	-
O=C(O)Cn1c(C(F)(F)F)nc2ccccc21	-	0	-	0	0	-
Cc1c(O)c2cccnc2[nH]c1=O	0	0	3.5µM	0	?	0
O=C(NCc1ccncc1)[C@@H]1CCCN1C(=O)[C@H]1CCCN1	-	0	-	0	-	-
COc1ccc(NC(=O)C(=O)NNC(=O)c2cccs2)c(OC)c1	0	0	?	0	0	0
CCn1c(=O)cc(SCC(=O)N2CCN(c3cc(C)ccc3C)CC2)c2ccccc21	-	0	-	0	0	-
COC(=O)c1sc(NC(=S)NC(=O)c2cccc(Br)c2)nc1C	0	-	?	-	?	?
COc1ccc(CCNC(=O)CCNC(=O)c2ccc(Br)cc2)cc1OC	0	0	?	0	0	0
Cc1cccc(NC(=O)c2cc(CN3CCOCC3)on2)c1C	-	0	-	0	0	-
CNc1nc(-c2ccccn2)nnc1-c1ccccc1	0	?	?	?	0	0
CNC(=S)N/N=C/C1=CCC2CC1C2(C)C (configuration not stated)	0	0	13µM	0	0	+
COc1cccc(-c2ccc3ncnc(NCc4cc(C)cs4)c3c2)c1	0	-	6.3µM!	-	0	0
Cc1ccc(-c2ccnc(-n3ncc(C(=O)N4CCCCC4c4cccnc4)c3C3CC3)n2)o1 (configuration not stated)	-	?	-	0	-	-
Cc1cccc(-c2ccc3ncnc(NCc4cccs4)c3c2)c1	0	-	6.3µM!	-	0	0
CCc1ccc2c(c1)c(=O)c(S(=O)(=O)c1ccccc1)cn2CC(=O)Nc1ccc(OC)cc1	-	0	-	0	0	-
O=C(NCCC1CCCCN1S(=O)(=O)c1cccs1)C(=O)Nc1ccc(F)cc1 (configuration not stated)	0	?	0	?	?	-
CCN(CC)c1ccccc1/C=C/[n+]1ccc(CCCCI)c2ccccc21	-	0	-	0	-	-
Cc1cc(/C=N/n2c(COc3ccccc3)nc3ccccc3c2=O)c(O)c([N+](=O)[O-])c1	20µM	?	2.5µM	28µM	?	+
Cc1nnc2c3ccccc3c(-c3ccc(O)cc3)nn12	0	0	?	-	?	0
CNC(=S)N/N=C(\C)c1cccc([N+](=O)[O-])c1	0	0	13µM	0	0	0
Cc1c(C=O)c(=O)n(-c2ccccc2)n1C	0	-	0	-	0	-
CN(C)c1cccc(C(=O)NCC2Cc3cccc(-c4cncnc4)c3O2)c1 (configuration not stated)	-	0	-	0	-	-
O=C(Oc1c(CN2CCOCC2)cc(Cl)c2cccnc12)c1ccccc1Br	0	-	0	-	0	-
O=C(Nc1ccc(F)cc1)c1ccccc1	0	0	?	0	0	0
CO[C@H]1[C@H](NC(=O)c2ccsc2)c2ccccc2C12CCN(Cc1ccc3c(c1)OCO3)CC2	-	0	-	0	-	-
CN1CCN(c2cc(N3CCCC3)c([N+](=O)[O-])cc2F)CC1	0	0	0	0	0	-
COC(=O)CC(NC1CCN(c2nc(C)c3cc4c(cc3n2)CCC4)CC1)C(=O)OC (configuration not stated)	-	0	-	0	-	-
O=C(NCCc1ccc(Cl)cc1)/C(=C/c1cccnc1)NC(=O)c1ccccc1	0	-	16µM	-	0	0
O=C(COC(=O)Cc1ccccc1F)NCc1ccccc1Cl	-	0	-	0	-	-
COc1ccc(CCNC(=O)Cn2nnc(-c3ccccc3F)n2)cc1OC	0	0	?	0	0	0
